# Experimental data taken from PubChem BioAssay (NCATS).
# Values joined by “and” are separate entries in the source; they are usually repeats but may differ in a detail not shown here. Equal values may be shown once. Records with an inconclusive call do not appear. Where a call stands in place of a potency, no number is given. A structure can be active in one record and inactive in another. Active and inactive are the calls of the source. Unless noted, calls come from the whole dose curve; as a rule, active = well fitted curve in the direction sought with a large enough effect; inconclusive = small, poorly fitted or top-dose-only effect, or another doubt; inactive = no such curve, though single readings can be large; an effect the other way counts as inactive or inconclusive.
# How the values were obtained:
# [1] = P-glycoprotein substrates identified in KB-8-5-11 adenocarcinoma cell line, qHTS therapeutic library screen (AID 1346987); note: nearly all actives have a fitted effect of over 65% in size; note: potency is the fitted concentration of half-maximal effect
# How it was run: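 KB-8-5-11: colchicine-selected sub-line of KB-3-1 over-expressing P-gp; assay medium lacked colchicine. 72 h drug exposure at 37 degree C, CellTiter-Glo.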
# [2] = NS1 protein of Zika virus - qHTS assay to identify small molecule inhibitors in human HEK 293 cells (AID 1347053); note: series mostly up to about 46 µM; nearly all actives have a fitted effect of over 55% in size
# How it was run: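 HEK 293 cells pretreated with compound for 1 h, then infected with ZIKV MR766 (MOI 0.5) for 24 h at 37 C. NS1 detected by TR-FRET with two anti-NS1 antibodies; normalized to uninfected (0%) and infected (100%) wells.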
# [3] = qHTS of pediatric cancer cell lines to identify multiple opportunities for drug repurposing: Primary screen for SJ-GBM2 cells (AID 1347091); note: potency is the fitted concentration of half-maximal effect
# How it was run: (§1)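 Eight- or eleven-point concentration series, 48 h treatment at 37 degrees C in growth media; readout CellTiter-Glo luminescence. Potency and efficacy were taken from the concentration-response curves.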
# [4] = qHTS of pediatric cancer cell lines to identify multiple opportunities for drug repurposing: Primary screen for A673 cells (AID 1347092); note: nearly all actives have a fitted effect of over 45% in size; note: potency is the fitted concentration of half-maximal effect
# How it was run: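 Titration-based qHTS on A673 cells: MIPE compounds spanned 11 points (0.78 nM to 46 µM final), NPC compounds 8 points (0.59 nM to 46 µM final). Viability after 48 h was measured by ATP luminescence.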
# [5] = qHTS of pediatric cancer cell lines to identify multiple opportunities for drug repurposing: Primary screen for SK-N-MC cells (AID 1347093); note: potency is the fitted concentration of half-maximal effect
# How it was run: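 Metabolically active cells were quantified by ATP-dependent luminescence (CellTiter-Glo, 15 min at room temperature) following 48 h treatment. Cells had been plated at 500-1,000 per well and settled for 5 h beforehand.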
# [6] = qHTS of pediatric cancer cell lines to identify multiple opportunities for drug repurposing: Primary screen for NB-EBc1 cells (AID 1347095); note: potency is the fitted concentration of half-maximal effect
# How it was run: (§2)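 Phenotypic viability qHTS, 48 h compound exposure, CellTiter-Glo luminescence read-out; multi-concentration dosing so that potency and efficacy derive directly from the primary screen's curves.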
# [7] = qHTS of pediatric cancer cell lines to identify multiple opportunities for drug repurposing: Primary screen for U-2 OS cells (AID 1347096); note: nearly all actives have a fitted effect of over 50% in size; note: potency is the fitted concentration of half-maximal effect
# How it was run: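 Cells (500-1,000/well) in growth media were settled 5 h at 37 degrees C, then given compounds for 48 h. Viability was read as CellTiter-Glo luminescence. Primary runs used MIPE at 11 points (0.78 nM-46 µM) and NPC at 8 points (0.59 nM-46 µM); follow-ups used 11 points.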
# [8] = qHTS of pediatric cancer cell lines to identify multiple opportunities for drug repurposing: Primary screen for SK-N-SH cells (AID 1347098); note: nearly all actives have a fitted effect of over 65% in size; note: potency is the fitted concentration of half-maximal effect
# How it was run: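 Cells (500-1,000/well) rested 5 h, then received compounds for 48 h; metabolically active cells were measured by CellTiter-Glo luminescence. Final concentrations spanned up to 46 µM (MIPE, 11-point) or 0.59 nM-46 µM (NPC, 8-point) in primary screens, 11-point in follow-ups.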
# [9] = qHTS of pediatric cancer cell lines to identify multiple opportunities for drug repurposing: Primary screen for NB1643 cells (AID 1347099); note: nearly all actives have a fitted effect of over 50% in size; note: potency is the fitted concentration of half-maximal effect
# How it was run: as §2
# [10] = qHTS of pediatric cancer cell lines to identify multiple opportunities for drug repurposing: Primary screen for BT-37 cells (AID 1347094); note: potency is the fitted concentration of half-maximal effect
# How it was run: as §2
# [11] = qHTS of pediatric cancer cell lines to identify multiple opportunities for drug repurposing: Primary screen for Saos-2 cells (AID 1347097); note: nearly all actives have a fitted effect of over 40% in size; note: potency is the fitted concentration of half-maximal effect
# How it was run: as §2
# [12] = Natriuretic polypeptide receptor (hNpr1) antagonism - Pilot counterscreen GloSensor control cell line (AID 1347045; calls by dose curve; note: potency is the fitted concentration of half-maximal effect)
# How it was run: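 HEK293 cells carrying the GloSensor cGMP sensor (GIP/pGS-40F) were loaded with 2% GloSensor reagent for 2 h, exposed to compounds for 30 min, and then stimulated with 50 uM sodium nitroprusside for 20 min at room temperature.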
# [13] = molecular target: Atrial natriuretic peptide receptor 1 (Homo sapiens) (UniProt P16066); assay: Natriuretic polypeptide receptor (hNpr1) antagonism - Pilot screen (AID 1347049; calls by dose curve;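 note: agonist-evoked cGMP luminescence read 20 min after hNppA addition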; note: potency is the fitted concentration of half-maximal effect)
# Sequence of Atrial natriuretic peptide receptor 1 (Homo sapiens) (P16066 whole entry, looked up): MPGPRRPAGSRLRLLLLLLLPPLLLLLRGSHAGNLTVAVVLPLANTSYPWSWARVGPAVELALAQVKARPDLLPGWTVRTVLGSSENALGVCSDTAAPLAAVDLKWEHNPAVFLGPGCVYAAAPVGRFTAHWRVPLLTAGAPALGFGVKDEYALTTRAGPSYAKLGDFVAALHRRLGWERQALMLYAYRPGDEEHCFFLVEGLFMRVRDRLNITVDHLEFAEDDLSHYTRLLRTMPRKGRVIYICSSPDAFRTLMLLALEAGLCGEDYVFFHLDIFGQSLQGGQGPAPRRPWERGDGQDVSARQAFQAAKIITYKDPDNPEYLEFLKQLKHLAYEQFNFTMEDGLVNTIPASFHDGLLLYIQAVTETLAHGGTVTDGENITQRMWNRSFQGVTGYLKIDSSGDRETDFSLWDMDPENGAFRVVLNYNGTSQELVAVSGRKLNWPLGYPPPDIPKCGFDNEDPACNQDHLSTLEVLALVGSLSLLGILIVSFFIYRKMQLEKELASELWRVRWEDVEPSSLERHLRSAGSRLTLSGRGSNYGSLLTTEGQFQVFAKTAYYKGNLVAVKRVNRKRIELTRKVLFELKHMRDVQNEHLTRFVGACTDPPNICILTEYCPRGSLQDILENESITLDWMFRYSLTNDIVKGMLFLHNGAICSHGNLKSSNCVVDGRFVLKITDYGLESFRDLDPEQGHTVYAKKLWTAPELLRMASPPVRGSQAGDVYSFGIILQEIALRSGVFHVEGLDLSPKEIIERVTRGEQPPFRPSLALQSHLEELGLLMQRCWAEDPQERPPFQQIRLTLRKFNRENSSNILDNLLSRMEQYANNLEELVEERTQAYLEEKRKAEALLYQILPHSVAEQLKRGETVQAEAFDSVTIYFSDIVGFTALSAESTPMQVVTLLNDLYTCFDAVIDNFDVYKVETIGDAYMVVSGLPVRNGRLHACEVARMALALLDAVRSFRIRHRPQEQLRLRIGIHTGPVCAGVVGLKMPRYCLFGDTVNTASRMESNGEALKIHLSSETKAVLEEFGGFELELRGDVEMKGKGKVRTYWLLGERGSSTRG
# How it was run: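 HEK293 cells co-expressing hNpr1 and the GloSensor pGS-40F cGMP luciferase sensor were preloaded with 2% GloSensor reagent for 2 h. Compounds were added for 30 min at room temperature, then cells were stimulated with 0.1 nM hNppA for 20 min before luminescence readout.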
# [14] = molecular target: T1, Tyrosine-protein phosphatase non-receptor type substrate 1 (Homo sapiens) + Leukocyte surface antigen CD47 (Homo sapiens) (UniProt P78324+Q08722); assay: CD47-SIRPalpha protein protein interaction - LANCE assay qHTS validation (AID 1347057; active = well fitted curve in the direction sought with a large enough effect in the signal ratio, with a control signal flat, not every such curve was filed as active; the % refers to the signal ratio; note: series mostly up to about 38 µM)
# T1 sequence (P78324 whole entry, looked up): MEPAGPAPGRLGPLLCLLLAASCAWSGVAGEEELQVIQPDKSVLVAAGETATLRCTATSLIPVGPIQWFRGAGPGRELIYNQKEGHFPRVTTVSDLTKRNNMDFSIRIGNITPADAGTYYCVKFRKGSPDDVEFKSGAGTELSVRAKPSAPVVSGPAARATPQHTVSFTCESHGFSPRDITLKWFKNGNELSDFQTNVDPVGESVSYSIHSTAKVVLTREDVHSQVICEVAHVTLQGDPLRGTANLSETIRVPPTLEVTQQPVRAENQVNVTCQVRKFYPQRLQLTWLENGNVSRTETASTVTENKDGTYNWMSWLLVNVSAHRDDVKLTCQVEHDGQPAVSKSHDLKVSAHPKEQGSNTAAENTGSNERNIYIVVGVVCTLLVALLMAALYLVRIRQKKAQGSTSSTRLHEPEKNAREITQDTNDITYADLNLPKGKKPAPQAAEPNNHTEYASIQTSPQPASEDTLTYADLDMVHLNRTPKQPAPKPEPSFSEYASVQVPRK
# T1 sequence (Q08722 whole entry, looked up): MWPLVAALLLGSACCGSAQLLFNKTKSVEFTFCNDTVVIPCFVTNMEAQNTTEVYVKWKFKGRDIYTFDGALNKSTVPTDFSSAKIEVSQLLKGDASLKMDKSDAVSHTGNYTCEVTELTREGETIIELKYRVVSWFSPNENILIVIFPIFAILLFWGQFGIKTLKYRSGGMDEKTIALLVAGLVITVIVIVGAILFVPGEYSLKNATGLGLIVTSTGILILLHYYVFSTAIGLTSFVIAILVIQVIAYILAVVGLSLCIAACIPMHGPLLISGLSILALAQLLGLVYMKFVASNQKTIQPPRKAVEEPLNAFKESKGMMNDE
# How it was run: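 First, His-tagged CD47 and Eu-labelled anti-His antibody met the compound for 30 min; next, site-specifically biotinylated SIRPalpha was added for 30 min; finally streptavidin-APC was added before reading the TR-FRET ratio.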
# [15] = molecular target: T1, Tyrosine-protein phosphatase non-receptor type substrate 1 (Homo sapiens) + Leukocyte surface antigen CD47 (Homo sapiens); assay: CD47-SIRPalpha protein protein interaction - HTRF assay qHTS validation (AID 1347058; active = well fitted curve in the direction sought with a large enough effect in the signal ratio, not every such curve was filed as active; the % refers to the signal ratio; note: series mostly up to about 38 µM)
# How it was run: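 TR-FRET read (Ch1/Ch2 ratio) of soluble extracellular CD47 and Avi-biotinylated SIRPalpha domains in PBS pH 7.4 with 0.05% IGEPAL; 7-point compound titration. Sequential 30 min room-temperature steps; non-biotinylated SIRPalpha as control inhibitor.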
# [16] = molecular target: T1, Tyrosine-protein phosphatase non-receptor type substrate 1 (Homo sapiens) + Leukocyte surface antigen CD47 (Homo sapiens); assay: CD47-SIRPalpha protein protein interaction - Alpha assay qHTS validation (AID 1347059);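 note: bead proximity luminescence from CD47 binding SIRPalpha after compound preincubation with SIRPalpha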
# How it was run: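 Soluble extracellular domains: Avi-tag biotinylated SIRPalpha (25 nM) preincubated 30 min RT with compound, then 6His-CD47 (12.5 nM) 30 min; Ni-NTA acceptor and streptavidin donor beads (10 ug/mL) 30 min, AlphaScreen read. PBS pH 7.4, 0.05% IGEPAL.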
# [17] = molecular target: Parathyroid hormone/parathyroid hormone-related peptide receptor (Homo sapiens) (UniProt Q03431); assay: qHTS for PTHR1 Agonists: Optimization Screen against the NCGC LOPAC library (AID 1347079);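 note: GloSensor cAMP luminescence in HEK-293 GP2 cells expressing human PTHR1 with IBMX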
# Sequence of Parathyroid hormone/parathyroid hormone-related peptide receptor (Homo sapiens) (Q03431 whole entry, looked up): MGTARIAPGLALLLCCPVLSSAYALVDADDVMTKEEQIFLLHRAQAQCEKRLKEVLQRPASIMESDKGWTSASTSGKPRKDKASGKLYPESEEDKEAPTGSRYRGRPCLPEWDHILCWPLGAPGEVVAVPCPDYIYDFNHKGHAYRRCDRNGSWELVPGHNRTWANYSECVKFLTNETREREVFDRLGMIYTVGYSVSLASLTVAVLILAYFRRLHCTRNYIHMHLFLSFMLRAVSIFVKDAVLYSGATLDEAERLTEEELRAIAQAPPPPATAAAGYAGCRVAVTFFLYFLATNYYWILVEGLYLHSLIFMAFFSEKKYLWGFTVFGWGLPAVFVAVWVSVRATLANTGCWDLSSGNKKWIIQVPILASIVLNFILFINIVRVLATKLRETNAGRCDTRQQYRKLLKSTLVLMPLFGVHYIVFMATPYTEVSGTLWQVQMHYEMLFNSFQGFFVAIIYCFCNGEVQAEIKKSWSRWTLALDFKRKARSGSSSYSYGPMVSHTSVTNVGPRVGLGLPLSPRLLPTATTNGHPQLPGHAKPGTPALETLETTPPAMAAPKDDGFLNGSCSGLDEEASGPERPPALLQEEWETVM
# How it was run: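 Compounds were tested across a qHTS titration. PTHR1-expressing GP2 cells report cAMP rises via GloSensor luminescence after 1 hr compound exposure at 37C with IBMX present.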
# [18] = qHTS of pediatric cancer cell lines to identify multiple opportunities for drug repurposing: Primary screen for TC32 cells (AID 1347089); note: nearly all actives have a fitted effect of over 60% in size
# How it was run: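 A viability screen of TC32 cells was run over 48 h, with primary MIPE doses spanning 0.78 nM–46 µM and NPC doses 0.59 nM–46 µM. ATP luminescence (CellTiter-Glo) served as the read-out.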
# [19] = qHTS of pediatric cancer cell lines to identify multiple opportunities for drug repurposing: Primary screen for DAOY cells (AID 1347090); note: series mostly up to about 46 µM; nearly all actives have a fitted effect of over 55% in size
# How it was run: as §1
# [20] = molecular target: Atrial natriuretic peptide receptor 2 (Homo sapiens) (UniProt P20594); assay: Natriuretic polypeptide receptor (hNpr2) antagonism - Pilot subtype selectivity assay (AID 1347050; calls by dose curve; note: potency is the fitted concentration of half-maximal effect)
# Sequence of Atrial natriuretic peptide receptor 2 (Homo sapiens) (P20594 whole entry, looked up): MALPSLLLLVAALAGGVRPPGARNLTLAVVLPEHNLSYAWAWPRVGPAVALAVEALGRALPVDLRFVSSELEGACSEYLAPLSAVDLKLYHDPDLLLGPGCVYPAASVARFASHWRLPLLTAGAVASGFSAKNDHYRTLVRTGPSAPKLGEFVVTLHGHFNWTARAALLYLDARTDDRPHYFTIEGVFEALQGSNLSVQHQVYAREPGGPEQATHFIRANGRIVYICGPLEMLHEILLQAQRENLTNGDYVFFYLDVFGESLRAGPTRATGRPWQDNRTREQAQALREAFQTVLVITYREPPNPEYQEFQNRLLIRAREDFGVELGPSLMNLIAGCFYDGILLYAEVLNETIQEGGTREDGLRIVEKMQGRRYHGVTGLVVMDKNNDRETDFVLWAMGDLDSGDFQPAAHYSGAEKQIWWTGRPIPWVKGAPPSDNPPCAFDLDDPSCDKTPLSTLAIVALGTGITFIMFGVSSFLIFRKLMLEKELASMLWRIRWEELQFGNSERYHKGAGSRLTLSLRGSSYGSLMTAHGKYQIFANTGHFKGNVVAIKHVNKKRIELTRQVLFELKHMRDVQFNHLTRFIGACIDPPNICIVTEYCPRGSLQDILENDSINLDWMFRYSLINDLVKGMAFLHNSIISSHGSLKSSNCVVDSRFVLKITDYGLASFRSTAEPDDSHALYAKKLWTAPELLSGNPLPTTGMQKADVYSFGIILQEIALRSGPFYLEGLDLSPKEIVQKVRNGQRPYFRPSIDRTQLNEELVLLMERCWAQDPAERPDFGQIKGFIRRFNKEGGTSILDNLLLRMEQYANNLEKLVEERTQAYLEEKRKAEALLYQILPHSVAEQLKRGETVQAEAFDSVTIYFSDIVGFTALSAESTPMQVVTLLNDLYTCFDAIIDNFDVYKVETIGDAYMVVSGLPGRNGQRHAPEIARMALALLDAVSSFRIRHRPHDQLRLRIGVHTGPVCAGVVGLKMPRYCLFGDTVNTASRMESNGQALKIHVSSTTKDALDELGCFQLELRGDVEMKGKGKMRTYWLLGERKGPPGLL
# How it was run: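 cGMP-sensor HEK293/hNpr2 cells; 2% GloSensor reagent 2 h RT; compounds 30 min; baseline luminescence read; 1 nM hNppC agonist 20 min RT; final luminescence read by CCD camera. Antagonism = reduced post-agonist signal.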
smiles,measurement,setting,value
N=C(N)c1ccc(OCCCCCOc2ccc(C(=N)N)cc2)cc1,Potency,[1],inactive
same,Potency,[2],inactive
same,Potency,[3],inactive
same,Potency,[4],21.1 µM (active) and 14.8 µM (active)
same,Potency,[5],33.2 µM (active)
same,Potency,[6],inactive
same,Potency,[7],inactive
same,Potency,[8],9.61 µM (active)
same,Potency,[9],20.9 µM (active)
CN(C)CCc1c[nH]c2ccc(C[C@H]3COC(=O)N3)cc12,Potency,[1],inactive
same,Potency,[2],inactive
same,Potency,[3],inactive
same,Potency,[5],inactive
same,Potency,[10],inactive
same,Potency,[6],inactive
same,Potency,[7],inactive
same,Potency,[11],inactive
same,Potency,[8],inactive
same,Potency,[9],inactive
CCn1cc(C(=O)O)c(=O)c2cc(F)c(N3CCNCC3)nc21,Potency,[1],inactive
same,Potency,[2],inactive
same,Potency,[3],inactive
same,Potency,[5],inactive
same,Potency,[10],inactive
same,Potency,[6],inactive
same,Potency,[7],inactive
same,Potency,[11],inactive
same,Potency,[8],inactive
same,Potency,[9],inactive
NC(=O)c1cccnc1,Potency,[2],inactive
same,Potency,[3],inactive
same,Potency,[4],inactive
same,Potency,[5],inactive
same,Potency,[10],inactive
same,Potency,[6],inactive
same,Potency,[7],inactive
same,Potency,[8],inactive
same,Potency,[9],inactive
OCc1ccc(-c2nn(Cc3ccccc3)c3ccccc23)o1,Potency,[12],inactive
same,Potency,[13],inactive
same,Potency,[2],inactive
same,outcome,[14],inactive
same,outcome,[15],inactive
same,outcome,[16],inactive
same,outcome,[17],inactive
same,Potency,[18],inactive
same,Potency,[3],inactive
same,Potency,[10],inactive
same,Potency,[6],inactive
same,Potency,[7],inactive
same,Potency,[8],inactive
same,Potency,[9],inactive
CCCCOc1ccc(CC(=O)NO)cc1,Potency,[2],inactive
same,Potency,[18],inactive
same,Potency,[5],7.43 µM (active)
same,Potency,[10],19.5 µM (active)
same,Potency,[6],18.7 µM (active)
same,Potency,[7],26.6 µM (active)
same,Potency,[11],23.5 µM (active)
same,Potency,[8],19.2 µM (active)
CN1CCCC(n2nc(Cc3ccc(Cl)cc3)c3ccccc3c2=O)CC1 (stereo not given),Potency,[1],inactive
same,Potency,[2],inactive
same,Potency,[3],1.32 µM (active)
same,Potency,[5],0.833 µM (active)
same,Potency,[10],2.43 µM (active)
same,Potency,[6],1.18 µM (active)
same,Potency,[7],9.35 µM (active)
same,Potency,[11],2.35 µM (active)
same,Potency,[8],27.3 µM (active) and 4.82 µM (active)
C[C@@H](NCCCc1cccc(C(F)(F)F)c1)c1cccc2ccccc12,Potency,[1],inactive and 20.6 µM (active)
same,Potency,[2],inactive
same,Potency,[3],inactive
same,Potency,[4],inactive
same,Potency,[10],inactive
same,Potency,[6],inactive
same,Potency,[7],inactive
same,Potency,[9],inactive
O[C@@H](CNC[C@H](O)[C@H]1CCc2cc(F)ccc2O1)[C@@H]1CCc2cc(F)ccc2O1,Potency,[1],20.9 µM (active)
same,Potency,[18],inactive
same,Potency,[19],inactive
same,Potency,[3],20.9 µM (active)
same,Potency,[10],27.6 µM (active)
same,Potency,[6],21.1 µM (active)
same,Potency,[11],26.4 µM (active)
same,Potency,[8],27.3 µM (active)
O=C(O)c1ccc(-n2nc(-c3ccccc3O)nc2-c2ccccc2O)cc1,Potency,[2],inactive
same,Potency,[3],20.9 µM (active)
same,Potency,[10],24.6 µM (active)
same,Potency,[6],8.33 µM (active)
Cc1ccc(S(=O)(=O)N[C@@H](Cc2ccccc2)C(=O)CCl)cc1,Potency,[12],3.29 µM (active)
same,Potency,[13],12 µM (active)
same,Potency,[20],5.85 µM (active)
same,Potency,[2],inactive
same,outcome,[14],inactive
same,outcome,[15],inactive
same,outcome,[16],inactive
same,outcome,[17],inactive
same,Potency,[18],inactive
same,Potency,[3],9.35 µM (active)
same,Potency,[5],7.43 µM (active)
same,Potency,[10],24.3 µM (active)
same,Potency,[6],16.6 µM (active)
same,Potency,[11],9.35 µM (active)
same,Potency,[8],21.5 µM (active)
same,Potency,[9],20.9 µM (active)
